From PubChem BioAssay AID2702 (National Center for Advancing Translational Sciences (NCATS), 2010) come the findings set out here.

Calls of active or inactive are those of the source.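 The calls were made as follows: active = compounds blocking 15-hLO-2 with IC50 at or below the top tested dose, none here; inactive = the rest.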

Polyunsaturated fatty acid lipoxygenase ALOX15B (Homo sapiens), sequence (O15296 whole entry, looked up): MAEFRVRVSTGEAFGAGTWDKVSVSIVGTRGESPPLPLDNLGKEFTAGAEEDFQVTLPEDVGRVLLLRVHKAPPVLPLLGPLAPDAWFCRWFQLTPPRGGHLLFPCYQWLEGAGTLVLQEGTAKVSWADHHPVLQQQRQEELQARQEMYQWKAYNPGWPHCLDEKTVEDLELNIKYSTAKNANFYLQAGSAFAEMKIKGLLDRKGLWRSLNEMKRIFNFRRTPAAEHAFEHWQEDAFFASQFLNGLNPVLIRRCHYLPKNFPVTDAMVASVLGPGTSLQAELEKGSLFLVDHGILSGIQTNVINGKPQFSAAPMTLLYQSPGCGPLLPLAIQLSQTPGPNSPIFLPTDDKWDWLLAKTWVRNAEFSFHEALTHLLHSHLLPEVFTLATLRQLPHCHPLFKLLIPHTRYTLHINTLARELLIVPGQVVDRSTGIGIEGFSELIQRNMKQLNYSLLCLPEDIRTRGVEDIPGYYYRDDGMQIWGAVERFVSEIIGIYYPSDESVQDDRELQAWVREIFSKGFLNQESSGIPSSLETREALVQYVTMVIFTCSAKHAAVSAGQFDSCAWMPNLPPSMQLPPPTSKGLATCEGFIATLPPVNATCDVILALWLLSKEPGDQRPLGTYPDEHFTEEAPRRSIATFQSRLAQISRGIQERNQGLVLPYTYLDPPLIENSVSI

The target in this assay is Polyunsaturated fatty acid lipoxygenase ALOX15B (Homo sapiens) (UniProt O15296). Briefly: Cuvette-Based Assay fo Inhibitors of 15-hLO-2 (15-human lipoxygenase 2). The settings on record: purified 15hLO-2, arachidonic acid, UV 234 nm cuvette. On the procedure:
Human lipoxygenase 15hLO-2 is a member of the closely related lipoxygenase family of enzymes which catalyze the site-specific oxidation of arachidonic acid to various hormone precursor molecules and as such is a candidate for drug development in a variety of disease areas, such as cancer and inflammation. Inhibition of 15hLO-2 activity was screened by utilizing arachidonic acid as a substrate. The extent of hydroperoxide product formation was measured by a secondary chromogenic reaction in which xylenol orange (XO, Sigma-Aldrich, cat. number 39,818-7) reacts with the ferric ions produced from the reaction between the hydroperoxide and ferrous ions. The Fe(III)-XO complex is characterized with red-shifted absorbance at 560 nm. A purified preparation of human 15hLO-2 was supplied by Professor Ted Holman, University of California, Santa Cruz. This assay is includes some confirmation and follow-up compounds for related primary screening assay AID 881. Assay Provider: Holman, T.R., University of California, Santa Cruz Screening Center PI: Austin, Christopher P. Screening Center: NIH Chemical Genomics Center
For control experiments, 2 mL of substrate buffer (7 uM arachidonic acid / 25 mM HEPES / 0.01% (v/v) Triton X-100, pH 7.5) was aliquoted in a cuvette with a magnetic stir bar. After equilibrium was ensured, an aliquot of inhibitor solvent was added (DMSO or MeOH), and equilibrium was once again assured. The reaction was started by adding enzyme to the cuvette and the reaction was followed until completed. The inhibition experiments were performed as above, except the actual inhibitory compound was added instead of vehicle. To achieve an IC50, typically 5 concentrations of the inhibitor were studied. If the inhibitor concentration was constant, then five different reaction volumes were used. Step \ Parameter \ Value \ Description 1; UV-Vis; 234 nm; Equilibration 2; Reagent; 2 mL; Substrate buffer 3; UV-Vis; 234 nm; Equilibration 4; Reagent; varies; Compound 5; UV-Vis; 234 nm; Equilibration 6; Reagent; 50-200 nM; Enzyme 15hLO-2 7; UV-Vis; 234 nm; Enzymatic reaction Step \ Notes 1. Blank cuvette to air. 2. 7 uM AA, 25 mM HEPES, 0.01% Triton X-100, pH 7.5. 3. No change in absorbance ensured. 4. Compound vehicle or compound in various concentrations depending on potency. 5. No change in absorbance ensured. 6. Enzyme concentration to achieve reaction rate between 0.02 and 0.04 AU/s. 7. Enzymatic reaction visualized until completion.
As for `CC(C)Nc1oc(-c2cccc3ccccc23)nc1C#N`, the compound was called inactive.
Then `COc1cccc(CNc2ccc(N3CCCCC3)cc2)c1OC`, with “inactive”; and `O=C(OCC#CCSc1nnc(-c2cccc3ccccc23)o1)c1cc2ccccc2o1`, with “inactive”.
The entry for `O=C(OCC#CCSc1nnc(-c2cccc3ccccc23)o1)c1ccc(F)cc1` is “inactive”.
The entry for `O=C1c2ccccc2NC(c2ccc(-c3cccc(Cl)c3)o2)N1O` (configuration not stated) is “inactive”.
`O=C(OCC#CCSc1nnc(-c2cccc3ccccc23)o1)c1cccs1`: the compound was classed as inactive.
Then `CC(=O)N1CCN(c2ccc(NCc3ccc4c(c3)OCO4)cc2)CC1`, with “inactive”.
